# The full ranking holds about 33,000 sequences; the median of “e-score” is about -0.037, and the highest 2% start at about 0.34. The sample holds the highest values, similar sequences and a random draw of the others, so the mix is not that of the screen.
# Biological target: T1, GST-Rok (full length) (Bacillus subtilis subsp. subtilis str. …, UniProt O34857 1-191)
# T1 sequence: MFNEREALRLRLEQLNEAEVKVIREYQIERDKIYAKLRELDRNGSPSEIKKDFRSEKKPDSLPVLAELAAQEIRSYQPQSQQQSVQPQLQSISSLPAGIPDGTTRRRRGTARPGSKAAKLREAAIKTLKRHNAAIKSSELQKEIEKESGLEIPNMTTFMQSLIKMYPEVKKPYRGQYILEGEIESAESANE
# Test: protein binding microarray; Rok is a gene silencer of Bacillus subtilis; high values mean tight binding
# Conditions: protein: recombinant; tags: GST (pTH5325, pDEST15-Magic modified); dsDNA, one strand shown
# How it was run: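 Each has a 25-mer constant primer and a 35-mer variable part from a de Bruijn sequence of order 10, covering every non-palindromic 8-mer at least 32 times (palindromic 16). Preference for each 8-mer is given as a rank-based, unitless enrichment score (E-score). Its range runs from 0.5 (most favored) to −0.5 (most disfavored).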
row,Sequence,binding signal
1,ACTAGTCT,0.248 E-score
2,GATTGTAC,0.317 E-score
3,AAGGAGTC,-0.107 E-score
4,TGATATAA,0.371 E-score
5,GGTAGAAC,0.374 E-score
6,ACTTACAG,-0.0639 E-score
7,GGAAGGTA,0.0109 E-score
8,CAACTGTG,-0.0366 E-score
9,CTACAACA,0.343 E-score
10,AAACCCGT,-0.0147 E-score
11,AGCTACCC,-0.139 E-score
12,AGCGTACT,0.0975 E-score
13,GATTTCTA,0.3 E-score
14,AGCTATAA,0.25 E-score
15,GATCTCAA,-0.162 E-score
16,CAATATTA,0.254 E-score
17,AATGTAGC,0.221 E-score
18,CATGTAGG,0.116 E-score
19,ATTATCTG,0.284 E-score
20,ATGTTATC,0.206 E-score
21,CTATATCC,0.0894 E-score
22,CATATATA,0.38 E-score

row,Sequence,binding signal
1,GCTGTAAA,0.151 E-score
2,GGAAACAA,0.207 E-score
3,ATATATGC,0.338 E-score
4,ACCCTAAA,0.024 E-score
5,ACATGTAT,0.167 E-score
6,ACATATGG,0.168 E-score
7,CCTGCGAA,-0.196 E-score
8,ATATATAT,0.471 E-score
9,TACCATAA,0.336 E-score
10,AGCAGTAT,0.015 E-score
11,ATGAATTG,0.0516 E-score
12,CATAAAGA,0.0223 E-score
13,ATATAGCA,0.213 E-score
14,CTGGCAGA,-0.0653 E-score
15,CAACGAGC,-0.148 E-score
16,CTAATGAC,-0.05 E-score
17,AAGCCTGA,-0.131 E-score
18,AAGGCGGT,-0.0994 E-score
19,ATAGTTAC,0.349 E-score
20,AACTACCT,0.416 E-score
21,GTACTACA,0.314 E-score
22,CGTAGATC,0.21 E-score

row,Sequence,binding signal
1,AAGTCGAT,0.0686 E-score
2,GGAGTAAA,-0.112 E-score
3,GTTTAACA,0.108 E-score
4,GTACGGCA,-0.048 E-score
5,CCTAACAG,0.0291 E-score
6,ATATCTGC,0.221 E-score
7,AGTTTGTC,0.0187 E-score
8,ACATATGA,0.069 E-score
9,AAGTTGAG,-0.123 E-score
10,ATAATTCA,0.21 E-score
11,AAGCTTCC,-0.103 E-score
12,GAGTACGA,0.0148 E-score
13,GACTACTA,0.34 E-score
14,ACCACAAG,-0.065 E-score
15,AGTGAAAC,-0.00421 E-score
16,AATATGTA,0.416 E-score
17,ATAGAAGC,0.307 E-score
18,AGTCTGAC,-0.198 E-score
19,ATCTACGG,0.158 E-score
20,GTATTTTA,0.411 E-score
21,TCTTAAGA,0.00924 E-score
22,GTAGCTAA,0.373 E-score

row,Sequence,binding signal
1,CATAGTAA,0.271 E-score
2,AATTAGTA,0.416 E-score
3,GCGATATA,0.342 E-score
4,CAAACTAG,0.329 E-score
5,AGTACTTA,0.349 E-score
6,GTAATTGA,0.246 E-score
7,GTATAAGA,0.199 E-score
8,ACGGTACG,-0.0886 E-score
9,AATCTACG,0.311 E-score
10,AATATCTA,0.392 E-score
11,ACCGTACT,0.0822 E-score
12,CGGCGGTC,-0.184 E-score
13,GAAATAAA,0.221 E-score
14,CTAAAAAC,0.082 E-score
15,GACAACTA,0.333 E-score
16,GTATGTGA,0.247 E-score
17,AACTAATT,0.32 E-score
18,CCGTTTTA,0.0815 E-score
19,AAACTACG,0.377 E-score
20,ATGCAGGA,0.0987 E-score

# — publication PMC6212790, “How bacterial xenogeneic silencer rok distinguishes foreign from self DNA in its resident genome”
